# Laboratory results reported in PubChem BioAssay (EPA / NIEHS).
# The source made the active and inactive calls. Rule for the calls: active = hit-call score of the fitted dose curve at least 0.9, where 1 is the maximum; inactive = score below 0.9.
# Assays:
# [1] = ATG_CRE_CIS: Attagene CIS-FACTORIAL HepG2 Assay for human cAMP Responsive Element (CRE) binding protein 3 (AID 2282926); conditions: HepG2 CRE cis-reporter, Attagene multiplexed mRNA; actives raise or lower the signal
# Procedure, shortened: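 Transfected HepG2 were treated for 24 hours, then RNA was extracted and reporter cDNA amplified with sequence-specific primers. Labelled fragments were separated by capillary electrophoresis, and the CRE signal was fitted bidirectionally with DMSO as baseline.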
# [2] = biological target: CCAAT/enhancer-binding protein beta (Homo sapiens) (UniProt P17676); test: ATG_C_EBP_CIS: Attagene CIS-FACTORIAL HepG2 Assay for human CCAAT/Enhancer Binding Protein (C/EBP) beta (AID 2282927); conditions: HepG2 Attagene cis-factorial transcription factor reporter; actives raise or lower the signal
# Chain of CCAAT/enhancer-binding protein beta (Homo sapiens) (P17676 whole entry, looked up): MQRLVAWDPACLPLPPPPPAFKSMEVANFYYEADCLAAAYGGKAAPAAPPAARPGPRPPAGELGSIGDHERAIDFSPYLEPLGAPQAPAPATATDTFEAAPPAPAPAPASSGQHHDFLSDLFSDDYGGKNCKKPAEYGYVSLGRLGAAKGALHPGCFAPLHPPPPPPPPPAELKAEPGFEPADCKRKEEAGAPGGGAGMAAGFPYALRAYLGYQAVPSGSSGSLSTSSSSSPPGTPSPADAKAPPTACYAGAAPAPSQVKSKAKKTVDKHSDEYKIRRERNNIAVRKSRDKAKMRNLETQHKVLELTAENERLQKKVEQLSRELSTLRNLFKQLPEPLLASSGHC
# Procedure, shortened: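 RT-PCR/capillary electrophoresis fluorescence of reporter mRNA, 24 h post-dose, in HepG2 cells carrying transfected cis-promoter reporter units. Bidirectional curve fitting against DMSO baseline captures gain or loss of signal.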
# [3] = ATG_CMV_CIS: Attagene CIS-FACTORIAL HepG2 Assay for human CMV (Internal Marker) (AID 2282928); conditions: HepG2 CMV promoter reporter, transcription factor profiling; actives raise or lower the signal;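 note: endpoint acts as a background internal control marker rather than a target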
# Procedure, shortened: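 After transient transfection of HepG2 with reporter transcription units driven by cis-regulatory promoters, cells receive test chemical for 24 h. Labeled reporter amplicons, digested with HpaI, are sized and quantified by capillary electrophoresis against DMSO.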
# [4] = ATG_DR4_LXR_CIS: Attagene CIS-FACTORIAL HepG2 Assay for human Liver X Receptor (LXR), DR4 submotif (AID 2282929); conditions: HepG2 Attagene DR4 cis-reporter, mRNA transcription; actives raise or lower the signal
# Procedure, shortened: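 HepG2, transient MRTU transfection, cis-element (DR4) promoter; 24 h compound exposure; total RNA → oligo(dT) RT → PCR → 6-FAM primer extension → HpaI cut → CE. Gain/loss vs DMSO, bidirectional fit.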
# [5] = biological target: Aryl hydrocarbon receptor (Homo sapiens) (UniProt P35869); test: ATG_Ahr_CIS: Attagene CIS-FACTORIAL HepG2 Assay for human Aryl Hydrocarbon Receptor (Ahr) (AID 2282930); conditions: HepG2 AhR cis-factorial reporter transcription; actives raise or lower the signal
# Chain of Aryl hydrocarbon receptor (Homo sapiens) (P35869 whole entry, looked up): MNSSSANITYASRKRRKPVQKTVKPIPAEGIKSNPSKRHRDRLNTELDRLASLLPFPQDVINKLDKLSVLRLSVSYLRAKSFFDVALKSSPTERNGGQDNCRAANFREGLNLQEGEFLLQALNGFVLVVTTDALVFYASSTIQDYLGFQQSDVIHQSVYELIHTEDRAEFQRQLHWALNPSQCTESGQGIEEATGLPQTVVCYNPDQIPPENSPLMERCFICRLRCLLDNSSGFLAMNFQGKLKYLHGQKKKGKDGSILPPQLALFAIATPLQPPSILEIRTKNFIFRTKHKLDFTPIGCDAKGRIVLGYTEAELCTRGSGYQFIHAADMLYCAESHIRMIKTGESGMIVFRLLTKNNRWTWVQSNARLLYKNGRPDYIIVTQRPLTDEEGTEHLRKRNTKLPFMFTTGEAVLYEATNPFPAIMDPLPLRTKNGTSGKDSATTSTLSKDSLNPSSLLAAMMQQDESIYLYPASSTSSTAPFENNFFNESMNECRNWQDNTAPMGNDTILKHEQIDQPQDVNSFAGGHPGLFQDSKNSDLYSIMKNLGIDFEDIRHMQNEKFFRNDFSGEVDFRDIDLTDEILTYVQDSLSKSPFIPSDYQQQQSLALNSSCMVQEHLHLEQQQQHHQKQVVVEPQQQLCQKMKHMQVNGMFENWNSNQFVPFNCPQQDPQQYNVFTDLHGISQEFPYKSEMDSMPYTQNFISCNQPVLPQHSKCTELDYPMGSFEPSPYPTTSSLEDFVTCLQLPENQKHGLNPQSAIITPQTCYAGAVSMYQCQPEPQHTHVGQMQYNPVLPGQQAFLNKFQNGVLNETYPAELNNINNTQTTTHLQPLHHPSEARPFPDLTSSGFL
# Procedure, shortened: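 HepG2 cells transiently transfected with cis-element-driven multiplexed reporter transcription units; endogenous transcription factor activity measured as reporter mRNA 24 h after dosing. RT-PCR, 6-FAM labelling, HpaI digestion, capillary electrophoresis; bidirectional fitting versus DMSO baseline.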
# [6] = ATG_AP_1_CIS: Attagene CIS-FACTORIAL HepG2 Assay for human Activator Protein 1 (AP-1) (AID 2282931); conditions: HepG2 Attagene cis-factorial AP-1 reporter mRNA; actives raise or lower the signal
# Procedure, shortened: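 Transient MRTU transfection of HepG2 → 24 h chemical treatment → RNA isolation, RT-PCR, 6-FAM labelling, HpaI digest → capillary electrophoresis. Fit: bidirectional, DMSO negative control.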
# [7] = ATG_AP_2_CIS: Attagene CIS-FACTORIAL HepG2 Assay for human Activator Protein 2 (AP-2) (AID 2282932); conditions: HepG2 AP-2 cis-reporter, Attagene transcription factor profiling; actives raise or lower the signal
# Procedure, shortened: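 Bidirectional curve fitting against DMSO was applied to reporter mRNA signals from HepG2 cells 24 h after dosing. Cis-promoter reporter units, transiently transfected, were read by RT-PCR plus capillary electrophoresis.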
# [8] = ATG_BRE_CIS: Attagene CIS-FACTORIAL HepG2 Assay for human Bone Morphogenetic Protein (BMP) Response Element (BRE) (AID 2282933); conditions: HepG2 BMP response element reporter, Attagene transcription factor profiling; actives raise or lower the signal
# Procedure, shortened: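 Fluorescence-labelled reporter cDNA fragments, separated by capillary electrophoresis, gave the signal for this component of a 52-readout multiplex. HepG2 cells were transfected, exposed to chemicals for 24 h, and compared with DMSO using bidirectional fitting.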
# [9] = biological target: Transcription factor E2F1 (Homo sapiens) (UniProt Q01094); test: ATG_E2F_CIS: Attagene CIS-FACTORIAL HepG2 Assay for human E2F Transcription Factor 1 (AID 2282935); conditions: HepG2 Attagene cis-reporter, E2F reporter RNA transcripts; actives raise or lower the signal
# Chain of Transcription factor E2F1 (Homo sapiens) (Q01094 whole entry, looked up): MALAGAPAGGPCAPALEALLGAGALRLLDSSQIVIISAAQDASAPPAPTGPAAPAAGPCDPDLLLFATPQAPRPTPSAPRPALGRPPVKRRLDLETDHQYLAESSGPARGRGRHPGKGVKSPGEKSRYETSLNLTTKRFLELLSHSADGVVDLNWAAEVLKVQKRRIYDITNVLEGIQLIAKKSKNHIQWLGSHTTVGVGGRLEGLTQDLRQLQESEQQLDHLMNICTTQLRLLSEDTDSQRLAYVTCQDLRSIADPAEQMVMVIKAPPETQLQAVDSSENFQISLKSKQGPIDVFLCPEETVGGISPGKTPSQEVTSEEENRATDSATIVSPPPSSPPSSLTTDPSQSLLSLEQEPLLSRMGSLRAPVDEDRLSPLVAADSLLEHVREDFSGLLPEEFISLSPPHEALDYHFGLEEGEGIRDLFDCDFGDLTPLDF
# Procedure, shortened: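 Multiplexed cis-reporter assay: HepG2, transient transfection, 24 h dosing, mRNA quantitation by labeled RT-PCR and CE.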
# [10] = biological target: Retinoic acid receptor alpha (Homo sapiens) (UniProt P10276); test: ATG_DR5_RAR_CIS: Attagene CIS-FACTORIAL HepG2 Assay for human Retinoic Acid Receptor Alpha (RARE), DR5 submotif (AID 2282934); conditions: HepG2 Attagene cis-factorial RARE DR5 reporter, mRNA; actives raise or lower the signal;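 for AC50: reporter responds to endogenous RAR alpha beta and gamma in HepG2 not RARA alone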
# Chain of Retinoic acid receptor alpha (Homo sapiens) (P10276 whole entry, looked up): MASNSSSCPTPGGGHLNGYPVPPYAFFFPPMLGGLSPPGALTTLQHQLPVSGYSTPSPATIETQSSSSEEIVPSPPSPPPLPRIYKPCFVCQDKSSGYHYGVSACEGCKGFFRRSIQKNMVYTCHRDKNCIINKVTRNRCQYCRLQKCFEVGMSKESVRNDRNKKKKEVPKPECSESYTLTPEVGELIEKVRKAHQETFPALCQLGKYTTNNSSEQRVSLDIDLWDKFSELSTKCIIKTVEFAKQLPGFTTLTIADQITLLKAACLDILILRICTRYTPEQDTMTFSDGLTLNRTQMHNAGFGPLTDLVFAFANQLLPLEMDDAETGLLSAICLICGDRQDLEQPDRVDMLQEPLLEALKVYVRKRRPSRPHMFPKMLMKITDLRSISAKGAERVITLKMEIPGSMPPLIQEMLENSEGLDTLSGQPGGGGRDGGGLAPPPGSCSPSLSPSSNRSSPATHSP
# Procedure, shortened: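 HepG2 cells transiently transfected with multiplexed reporter units under cis (DR5 RARE) promoters, so endogenous transcription factor activity is measured. After 24 h compound exposure, reporter mRNA is quantified by RT-PCR with fluorescent labelling and capillary electrophoresis; bidirectional fitting versus DMSO.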
Compound,outcome [1],outcome [2],outcome [3],outcome [4],outcome [5],outcome [6],outcome [7],outcome [8],outcome [9],AC50 [3],AC50 [4],AC50 [5],AC50 [6],outcome [10],AC50 [9],AC50 [8],AC50 [10]
O=C(O)C(Cl)Cl,inactive,inactive,inactive,inactive,inactive,inactive,inactive,inactive,inactive,,,,,,,,
O=C(O)C1C(C(=O)O)C2(Cl)C(Cl)=C(Cl)C1(Cl)C2(Cl)Cl (configuration not stated),inactive,inactive,inactive,inactive,inactive,inactive,inactive,inactive,inactive,,,,,,,,
C=CC(=O)OCC(CC)(COC(=O)C=C)COC(=O)C=C,inactive,inactive,,,,,inactive,inactive,,12.1 µM (active),16.8 µM (active),35.9 µM (active),113 µM (active),inactive,100 µM (active),,
Cc1cccc(N)c1,inactive,inactive,inactive,inactive,inactive,inactive,inactive,inactive,inactive,,,,,,,,
O=C(O)CF,inactive,inactive,inactive,inactive,inactive,inactive,inactive,inactive,inactive,,,,,,,,
[N-]=[N+]=[N-],inactive,inactive,inactive,inactive,,inactive,inactive,inactive,inactive,,,,,,,,
O=P(Oc1ccccc1)(Oc1ccccc1)Oc1ccccc1,inactive,inactive,inactive,,inactive,,inactive,,inactive,,13.5 µM (active),,52.6 µM (active),,,54 µM (active),
Cn1[nH]nnc1=S,inactive,inactive,inactive,inactive,inactive,inactive,inactive,inactive,inactive,,,,,inactive,,,
CCN(CC)c1ccccc1,inactive,inactive,inactive,inactive,inactive,inactive,inactive,inactive,inactive,,,,,,,,
CCCCN(CCCC)N=O,inactive,inactive,inactive,inactive,inactive,inactive,inactive,inactive,inactive,,,,,,,,
CC(C)(C)c1ccc(O)cc1,,inactive,,inactive,inactive,,inactive,,inactive,100 µM (active),,,,,,58.1 µM (active),
Oc1ccccc1Br,inactive,inactive,inactive,inactive,inactive,inactive,inactive,inactive,inactive,,,,,inactive,,,
Cc1ccc(N)cc1N,inactive,inactive,inactive,inactive,,inactive,inactive,inactive,inactive,,,5.24 µM (active),,,,,
Nc1ccc(Cl)cc1,inactive,inactive,inactive,inactive,inactive,inactive,inactive,inactive,inactive,,,,,,,,
CC(C)(C)OOC(C)(C)C,inactive,inactive,inactive,inactive,inactive,inactive,inactive,inactive,inactive,,,,,,,,
O=NN1CCCC1,inactive,inactive,inactive,inactive,inactive,inactive,inactive,inactive,inactive,,,,,inactive,,,
CC(Cc1ccc(OCC(=O)O)cc1)NCC(O)c1csc(C(F)(F)F)n1 (configuration not stated),inactive,inactive,inactive,inactive,inactive,inactive,inactive,inactive,inactive,,,,,,,,
CCOP(=S)(OCC)SCSCC,inactive,inactive,inactive,inactive,inactive,inactive,inactive,inactive,inactive,,,,,,,,
ClC1=C(Cl)C2(Cl)C3C(Cl)C(Cl)CC3C1(Cl)C2(Cl)Cl (configuration not stated),inactive,inactive,,,,,inactive,inactive,inactive,48.8 µM (active),18.1 µM (active),,48.1 µM (active),,,,1.27 µM (active)
